Holding throughout (assay): NCI-60 one-dose screen, 48 h (100 = growth as untreated, 0 = no growth, -100 = all killed)
What all share (conditions): 10 µM unless noted

Assay [1] concerns SR leukemia.
The subject of assay [2] is OVCAR-8 ovarian.
For assay [3], the system named is OVCAR-5 ovarian.
The subject of assay [4] is OVCAR-4 ovarian.
The test system of assay [5] is SK-OV-3 ovarian.
Assay [6] concerns IGROV1 ovarian.
Assay [7] relates to OVCAR-3 ovarian.
The subject of assay [8] is HS 578T breast.
Assay [9] has as its system NCI/ADR-RES ovarian.
The test system of assay [10] is T-47D breast.
The subject of assay [11] is BT-549 breast.
The subject of assay [12] is MDA-MB-435 melanoma.
Assay [13] relates to SW-620 colon.
Assay [14] concerns MCF7 breast.
Assay [15] has as its system HCT-116 colon.
Assay [16] has as its system HCC-2998 colon.
Assay [17] deals with KM12 colon.
For assay [18], the system named is RPMI-8226 leukemia.

This is part of a sample that, as a whole, favours compounds with a hit. Of some 83,000 tested, about 20% had one in any assay.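 Negative percent growth values reflect cell death: -40 means 40% of the cells present at the start died, and -100 means all died.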 Unmarked numbers belong to inactive results. Active and inactive are the calls of the source. How the source made its calls: active means growth percent below 10; inactive means the rest.

For the compound `Cc1cc(N=O)cc(C(C)(C)C)c1O`, the growth in assay [1] is 98.9%; in [2], 103%; in assay [3], 108%; in [4], 97.7%; in assay [5], 75.8%; in assay [6] it was 98.6%. The growth in [7] was 105%; in assay [8], 90.8%; in assay [9] it was 99.3%; in assay [10], 85.4%; in [11], 97.7%; in assay [12] it was 99.4%. For the same compound, the growth was 94.8% in assay [13]; 93.6% in assay [14]; 88.1% in [15]; 106% in assay [16]; 102% in [17].

In the case of `CC1(c2ccccc2)OC1C(=O)O` (stereo unspecified), the growth in assay [1] is 101%; in assay [18] it was 108%; in assay [2], 107%; in assay [5], 117%; in [6], 96.8%; in assay [7], 103%. The growth in assay [8] was 109%; in [9], 94.5%; in assay [10], 117%; in assay [11] it was 94.9%; in assay [12], 98.7%; in assay [13], 102%. The values for the growth in assay [14], in assay [15] and in assay [17] were 105%, 101% and 105%, respectively.

For `Brc1cnc2[nH]cc(-c3nnc(-c4ccccc4)o3)c2c1`, the growth in assay [1] is 68.5%; in assay [18], 85%; in assay [2], 84.7%; in assay [4], 71.3%; in [6], 41.2%; in assay [7], 70.2%. Besides, the growth in assay [8] is 79.2%; in [9], 80%; in [10], 56.5%; in assay [11], 82%; in assay [12], 78%; in assay [13], 86.4%. For the same compound, the growth is 63.6% in assay [14], 55.7% in assay [15], 104% in assay [16] and 68.9% in [17].

As for `COc1cc(-c2cc(-c3nc4cc(Cl)c(Cl)cc4[nH]3)[nH]n2)cc(OC)c1OC`, the growth in assay [1] is 54.5%; in [18], -7.57% (active); in [3], 101%; in assay [4], 52.5%; in assay [5], 104%; in [6] it was 87.2%. Also, the growth in [7] was 52.2%; in [9], 39.1%; in assay [10], -10.8% (active); in assay [11] it was 35.3%; in assay [12], 66.1%; in assay [13], 82.7%. Besides, the growth in assay [14] was 47.6%; in assay [15], 52.6%; in assay [16], 92.3%; in assay [17] it was 51.5%.

For the compound `COc1ccc(-c2cc(/C=C/C(=O)c3ccc(OC)c(OC)c3)[nH]n2)cc1`, the growth in assay [1] is -32.7% (active); in assay [18] it was -48.4% (active); in assay [3], 48.5%; in assay [4], 32.7%; in [5], 49.3%; in [6], 61%. Also, the growth in [7] is -14.6% (active); in assay [9], -0.366% (active); in assay [10] it was 22.2%; in assay [11], -34.2% (active); in assay [12], 21.3%; in assay [13], -70.5% (active). In addition, the growth in assay [14] was 6.07% (active); in assay [15], -40.7% (active); in assay [16] it was 92.7%; in assay [17], -79.9% (active).

For the compound `COc1ccc(-c2nc3ccccn3c2-c2nc3ccc(Cl)cc3[nH]2)cc1`, the growth in assay [1] is 70.3%; in assay [18] it was 43.7%; in assay [3], 102%; in assay [4], 86%; in assay [5] it was 107%; in [6], 102%. Besides, the growth in [7] was 73.9%; in assay [8], 93.6%; in assay [10], 75%; in [11], 94.4%; in assay [12], 86.9%; in assay [13] it was 88.4%. Further, the growth is 79.6% in [14], 93.5% in [15], 97.6% in [16] and 86.4% in assay [17].

Consider `Cc1oc(-c2ccccc2Cl)cc1C(=O)Nc1ccc(S(N)(=O)=O)cc1`, for which the growth in [1] is 101%; in assay [2] it was 98.1%; in [3], 102%; in [4], 96.8%; in [5], 98.5%; in [6], 113%. Besides, the growth in assay [7] is 117%; in assay [8], 101%; in assay [9] it was 102%; in [10], 83.2%; in assay [11], 104%; in assay [12], 102%. Further, the growth is 108% in assay [13]; 92.7% in assay [14]; 102% in assay [15]; 103% in [16]; 101% in [17].

For `Nc1ncnc2nc(Br)[nH]c12`, the growth in assay [1] is 91.8%; in assay [2], 92.8%; in [3] it was 99.8%; in [4], 102%; in assay [5], 95.2%; in assay [6] it was 106%. Further, the growth in [7] was 106%; in assay [8], 103%; in assay [9] it was 97.1%; in [10], 89.4%; in assay [11] it was 95.6%; in assay [12], 104%. Besides, the growth in [13] was 106%; in assay [14], 99.9%; in assay [15], 92.4%; in assay [16], 109%; in assay [17] it was 102%.

Turning to `COc1cc2c(cc1OC)C(=O)/C(=C/c1cc(-c3ccc4c(c3)OCO4)n[nH]1)C2`, the growth in assay [1] is -43.8% (active); in assay [18], -46.7% (active); in assay [3], 37.9%; in [4], 14.4%; in assay [5] it was 33.6%; in [6], 52.7%. Further, the growth in assay [7] is -50.4% (active); in assay [9], -15% (active); in assay [10], -4.12% (active); in assay [11], -47.8% (active); in assay [12], 17.3%; in assay [13] it was -84.9% (active). The growth is 0.343% (active) in assay [14], -61% (active) in assay [15], 89.3% in [16] and -82.3% (active) in [17].

(Values after PubChem BioAssay (NCI).)
